Experimental data as given in PubChem BioAssay (NCATS).
Results filed as inconclusive are left out. Activity calls are given as the source filed them. Calls come from the whole dose curve; as a rule, active = well fitted curve in the direction sought with a large enough effect; inconclusive = small, poorly fitted or top-dose-only effect, or another doubt; inactive = no such curve, though single readings can be large; an effect the other way counts as inactive or inconclusive.

Columns and labels:
[1] = qHTS of pediatric cancer cell lines to identify multiple opportunities for drug repurposing: Confirmatory screen for U-2 OS cells (AID 1347122); note: nearly all actives have a fitted effect of over 65% in size;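 for activity change, negative = cytotoxicity: plate controls were DMSO for no effect and bortezomib for full effect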
Outline: (§1)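 Viability after 48 h compound treatment at 37C, 500-1,000 cells/well, read as ATP luminescence with CellTiter-Glo. Primary screens used 11-point (MIPE, 0.78 nM-46 µM) or 8-point (NPC, 0.59 nM-46 µM) final concentrations; follow-up screens used 11-point dilutions.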

[2] = qHTS of pediatric cancer cell lines to identify multiple opportunities for drug repurposing: Confirmatory screen for Rh41 cells (AID 1347123);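 note: 48 h compound exposure; nearly all actives have a fitted effect of over 60% in size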;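 for activity change, negative = cytotoxic: plate controls were DMSO for no effect and bortezomib for full effect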
Outline: as §1

[3] = qHTS of pediatric cancer cell lines to identify multiple opportunities for drug repurposing: Confirmatory screen for RD cells (AID 1347124);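 note: cells exposed to compound for 48 h before viability readout; nearly all actives have a fitted effect of over 65% in size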; for activity change, negative = cytotoxic: % is set by controls: 0 for no effect and ±100 for the full control effect
Outline: as §1

[4] = qHTS of pediatric cancer cell lines to identify multiple opportunities for drug repurposing: Confirmatory screen for Rh30 cells (AID 1347126); note: nearly all actives have a fitted effect of over 55% in size; for activity change, negative = cytotoxic: % is set by controls: 0 for no effect and ±100 for the full control effect
Outline: as §1

[5] = qHTS of pediatric cancer cell lines to identify multiple opportunities for drug repurposing: Confirmatory screen for BT-37 cells (AID 1347117);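 note: viability measured after 48 h of compound exposure; nearly all actives have a fitted effect of over 55% in size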;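 for activity change, negative = cytotoxic: plate controls were DMSO for no effect and bortezomib for full effect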
Outline: as §1

[6] = qHTS of pediatric cancer cell lines to identify multiple opportunities for drug repurposing: Confirmatory screen for MG 63 (6-TG R) cells (AID 1347119); note: nearly all actives have a fitted effect of over 55% in size;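 for activity change, negative = cytotoxicity: plate controls were DMSO neutral control for no effect and bortezomib for full effect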
Outline: as §1

[7] = qHTS of pediatric cancer cell lines to identify multiple opportunities for drug repurposing: Confirmatory screen for Rh18 cells (AID 1347125); note: nearly all actives have a fitted effect of over 55% in size; for activity change, negative = cytotoxic: % is set by controls: 0 for no effect and ±100 for the full control effect
Outline: as §1

[8] = qHTS of pediatric cancer cell lines to identify multiple opportunities for drug repurposing: Confirmatory screen for Saos-2 cells (AID 1347127); note: nearly all actives have a fitted effect of over 60% in size;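 for activity change, negative = cytotoxic: plate controls were DMSO for no effect and bortezomib for full effect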
Outline: as §1

[9] = qHTS of pediatric cancer cell lines to identify multiple opportunities for drug repurposing: Confirmatory screen for OHS-50 cells (AID 1347128); for activity change, negative = cytotoxic: % is set by controls: 0 for no effect and ±100 for the full control effect
Outline: as §1

[10] = qHTS of pediatric cancer cell lines to identify multiple opportunities for drug repurposing: Confirmatory screen for TC32 cells (AID 1347118);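 note: cells exposed to compound for 48 h before the read; nearly all actives have a fitted effect of over 65% in size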
Outline: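 Measured quantity: luminescence from CellTiter-Glo, reflecting metabolically active TC32 cells following 48 h of compound. Curves came straight from multi-point titrations, with 8 or 11 points in primary and 11 in confirmatory screening.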
Potency is the fitted concentration of half-maximal effect.

CC1CCc2c(N3CCC(O)CC3)c(F)cc3c(=O)c(C(=O)O)cn1c23 (stereo not given)
active: Potency [2] 18.5 µM
inactive: Potency [1] | Potency [3] | Potency [4]

COc1ccc(C(=O)c2ccccc2)c(O)c1
inactive: Potency [5] | Potency [6] | Potency [2] | Potency [3] | Potency [7] | Potency [4] | Potency [8] | Potency [9]

O=[N+]([O-])c1ccc(/C=N\O)o1
inactive: Potency [5] | Potency [7] | Potency [9]
active: Potency [10] 3.29 µM | Potency [1] 4.14 µM | Potency [2] 5.85 µM | Potency [3] 0.414 µM | Potency [4] 1.17 µM

CN(C)C(=O)Nc1ccc(Cl)c(Cl)c1
inactive: Potency [3]

C[C@@]12C(=O)OC(=O)[C@]1(C)C1CCC2O1
active: Potency [5] 2.08 µM | Potency [10] 3.29 µM | Potency [6] 2.08 µM | Potency [1] 2.93 µM | Potency [2] 2.08 µM | Potency [3] 6.57 µM | Potency [7] 3.29 µM | Potency [4] 3.69 µM | Potency [8] 2.93 µM | Potency [9] 4.65 µM

C=C[C@@]1(C)CC(=O)[C@]2(O)[C@@]3(C)[C@@H](O)CCC(C)(C)[C@@H]3[C@H](O)[C@H](OC(C)=O)[C@@]2(C)O1
inactive: Potency [1] | Potency [2]

CCN(CC)CCOc1ccc2c(c1)C(=O)c1cc(OCCN(CC)CC)ccc1-2
active: Potency [5] 20.8 µM | Potency [10] 9.27 µM | Potency [2] 23.3 µM
inactive: Potency [6] | Potency [1] | Potency [3] | Potency [8]

CCCCCCCCCCC[C@@H](C[C@@H]1OC(=O)[C@H]1CCCCCC)OC(=O)[C@H](CC(C)C)NC=O
active: Potency [2] 4.65 µM
inactive: Potency [5] | Potency [6] | Potency [1] | Potency [7] | Potency [4] | Potency [8] | Potency [9]

CCN[C@@H]1C[C@H](N)[C@@H](OC2OC(CN)=CCC2N)[C@H](O)[C@H]1O[C@H]1OC[C@](C)(O)[C@H](NC)[C@H]1O (stereo not given in full)
inactive: activity change, negative = cytotoxic [5] 4.53% [at 0.556 µM] | Potency [10] | activity change, negative = cytotoxicity [6] -17.7% [at 0.556 µM] | outcome [1] inactive [at 0.556 µM] | activity change, negative = cytotoxic [2] 13.6% [at 0.556 µM] | activity change, negative = cytotoxic [3] 11.8% [at 0.556 µM] | activity change, negative = cytotoxic [7] 4.31% [at 0.556 µM] | activity change, negative = cytotoxic [4] 25.4% [at 0.556 µM] | activity change, negative = cytotoxic [8] 11.1% [at 0.556 µM] | activity change, negative = cytotoxic [9] 3.87% [at 0.556 µM]

Nc1nc(Cl)nc2c1ncn2[C@@H]1O[C@H](CO)[C@@H](O)[C@@H]1F
active: Potency [5] 0.329 µM | Potency [10] 0.369 µM | Potency [6] 0.522 µM | Potency [4] 5.22 µM | Potency [8] 0.465 µM
inactive: Potency [1] | Potency [3]

NC(N)=NN=C(/C=C/c1ccc([N+](=O)[O-])o1)/C=C/c1ccc([N+](=O)[O-])o1
active: Potency [5] 1.47 µM | Potency [2] 1.65 µM | Potency [3] 4.14 µM | Potency [7] 4.65 µM | Potency [4] 2.08 µM | Potency [9] 5.22 µM
inactive: Potency [1]

CCCCCCCCCCCCOCCOCCOCCOCCOCCOCCOCCOCCOCCO
inactive: Potency [5] | Potency [3] | Potency [7] | Potency [4] | Potency [8] | Potency [9]
active: Potency [1] 14.7 µM

CCN1/C(=C/C=C/c2sc3ccccc3[n+]2CC)Sc2ccccc21
inactive: Potency [4]
active: Potency [5] 0.827 µM | Potency [10] 1.04 µM | Potency [6] 0.465 µM | Potency [1] 0.811 µM | Potency [2] 0.512 µM | Potency [7] 5.22 µM | Potency [8] 4.14 µM | Potency [9] 5.85 µM

O=C(Oc1cccc2cccnc12)c1ccccc1
inactive: Potency [6] | Potency [1] | Potency [3] | Potency [4]
active: Potency [5] 20.8 µM | Potency [2] 8.27 µM

O=C(CCCN1CC=C(n2c(=O)[nH]c3ccccc32)CC1)c1ccc(F)cc1
active: Potency [2] 18.5 µM
inactive: Potency [5] | Potency [6] | Potency [3] | Potency [7] | Potency [4] | Potency [8] | Potency [9]

C[C@H]1O[C@@H](O[C@H]2CC[C@@]3(C)[C@H](CC[C@@H]4[C@@H]3C[C@@H](O)[C@]3(C)[C@@H](C5=CC(=O)OC5)CC[C@]43O)C2)C[C@H](O)[C@@H]1O[C@H]1C[C@H](O)[C@H](O[C@H]2C[C@H](O)[C@H](O[C@@H]3O[C@H](CO)[C@@H](O)[C@H](O)[C@H]3O)[C@@H](C)O2)[C@@H](C)O1
active: Potency [5] 0.185 µM | Potency [10] 0.233 µM | Potency [6] 0.293 µM | Potency [1] 0.293 µM | Potency [2] 0.147 µM | Potency [4] 0.414 µM | Potency [8] 0.928 µM | Potency [9] 0.293 µM
